# High-throughput results deposited in PubChem by several laboratories.
# Granule exo inh – lytic granule exocytosis inhibition | TALL-104 LAMP-1 surface exposure, flow cytometry; cells stimulated with thapsigargin and PMA | inhibition, % at 10 µM | 360,000 tested, 0.66% active | AID 651702;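 active = inhibition above about 55%, limit read from the data; inconclusive = no clear call, values can overlap the other calls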
# JMJD2C inh – inhibitors of human GASC-1 (JMJD2C) demethylase; AID 2099; 330,000 tested, 0.069% active; inhibition, % at 2.35 µM; Q9H3R0; GST-JMJD2C(1-420) H3K9me3 demethylation, DELFIA europium;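 active = more than half of a compound's replicate wells show inhibition beyond 50%, single wells judged on their own value; inconclusive = some, but no more than half, of replicates pass 50% inhibition; inactive = no replicate passes 50% inhibition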;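 also: signal counts dimethyl H3K9 product captured on neutravidin plate; 0% = median of DMSO wells and 100% = 0.3 times that DMSO median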
# Target sequence (Q9H3R0 1-420 limits assumed): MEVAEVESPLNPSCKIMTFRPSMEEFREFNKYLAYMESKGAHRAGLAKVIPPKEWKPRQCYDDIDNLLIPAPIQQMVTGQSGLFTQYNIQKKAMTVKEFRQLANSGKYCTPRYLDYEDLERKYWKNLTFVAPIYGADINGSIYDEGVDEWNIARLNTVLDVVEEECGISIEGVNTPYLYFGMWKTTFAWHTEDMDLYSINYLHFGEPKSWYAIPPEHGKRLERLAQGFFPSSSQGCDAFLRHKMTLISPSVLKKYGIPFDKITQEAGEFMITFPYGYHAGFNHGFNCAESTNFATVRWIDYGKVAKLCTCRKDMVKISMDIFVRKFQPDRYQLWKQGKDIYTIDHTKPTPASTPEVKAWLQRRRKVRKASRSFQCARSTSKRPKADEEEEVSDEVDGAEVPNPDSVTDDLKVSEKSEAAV
# MIN6 prolif – MIN6 beta-cell proliferation induction; proliferation, % at 10 µM; 330,000 tested, 0.29% active; AID 2380; MIN6 cells proliferation, ATPlite luminescence, 48 h; cells starved in 0.2% serum; 100% = growth in 10% serum;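 active = compounds whose signal lies at least 3.5 SD above the mean of all wells on their plate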;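 also: 0% = DMSO-treated cells in low-serum medium and 100% = 10% serum control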
# SMARCA2 act – activators of SMARCA2 function. MG213 cells, MMTV-luciferase reporter, dexamethasone, overnight. activation, % at 9.1 µM. 370,000 tested, 1% active; in the data active = activation above about 7.8%;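 also: 0% = vehicle wells and 100% = reference activator wells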
# ALR H2O2 inh – human ALR oxidase inhibition via reduced H2O2; AID 485317; 290,000 tested, 3.8% active; inhibition, % (no concentration beside the values); purified ALR, DTT oxidation, H2O2 HRP-luminol luminescence; P55789;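 active = mean replicate inhibition above about 79%, with every replicate also reaching it, limit read from the data; inconclusive = only one of the two criteria met; inactive = mean below limit and not every replicate reaching it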
# Target sequence (P55789 whole entry, looked up): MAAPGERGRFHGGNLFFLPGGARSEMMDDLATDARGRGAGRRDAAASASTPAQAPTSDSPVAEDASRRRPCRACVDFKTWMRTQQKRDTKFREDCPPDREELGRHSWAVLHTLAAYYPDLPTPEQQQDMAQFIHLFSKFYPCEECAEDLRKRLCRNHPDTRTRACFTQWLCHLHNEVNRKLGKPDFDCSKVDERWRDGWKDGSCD
# M18AAP inhibitor – blocks P. falciparum M18 aspartyl aminopeptidase. recombinant PfM18AAP, H-Glu-NHMec fluorogenic cleavage. inhibition, % at 7.35 µM. 290,000 tested, 1.2% active;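 active = inhibition above the campaign mean inhibition over all tested compounds plus 3 SD, cut at about 28% in these data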;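 also: 0% = plate median of test compound wells and 100% = 2 mM ZnCl2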
# * marks the source's active call; other numbers are inactive results; ? = inconclusive; nt = no result given. An excerpt weighted towards active compounds, which were near 5.4% of everything screened.
SMILES,Granule exo inh,JMJD2C inh,MIN6 prolif,SMARCA2 act,ALR H2O2 inh,M18AAP inhibitor
CNC(=O)c1cc(Nc2nnc(-c3ccc(O)cc3)c3ccccc23)ccc1OC,-1,-7,2,0,98*,-8
S=c1[nH]nc(COc2ccccc2)n1/N=C/c1ccco1,-3,-16,-2,0,59,28*
O=C(CSc1nnc(-c2cnccn2)n1Cc1ccco1)c1ccccc1,0,-4,4,-1,87*,0
O=C1CC(N2CCCN(Cc3ccccc3)CC2)=NC(=O)N1c1ccc(Br)cc1,nt,nt,nt,-3,nt,nt
COc1ccc([N+](=O)[O-])cc1NC(=O)CSCc1ccccc1C,2,2,0,-1,99*,-4
CCN(C[C@H]1N[C@@](C)(C(=O)OC)[C@H]2C(=O)N(C)C(=O)[C@@H]12)C(=O)Nc1ccccc1,-2,54*,0,-6,nt,nt
CC1(c2ccccc2)NC(=O)N(Cc2ccc([N+](=O)[O-])cc2)C1=O (configuration not stated),-2,-16,-1,-3,-3,-3
Cc1ccccc1CN1CCCCC(NC(=O)c2ccc(F)cc2F)C1=O (configuration not stated),nt,nt,nt,-2,nt,nt
Oc1ccc(NC(=S)Nc2ccc(F)cc2)cc1,-1,1,-2,1,98*,3
COC(=O)[C@H]1C[C@@]2(N3CCCC3)c3ccccc3N[C@H]2N1S(=O)(=O)c1ccc([N+](=O)[O-])cc1,nt,nt,nt,-1,nt,nt
CCN(CC)c1ccc(/C=N/NC(=O)c2ccco2)c(O)c1,14,9,-6,-3,97*,2
Cc1ccccc1C(=O)NCC(=O)NNC(=S)NC(=O)c1ccccc1,-5,-1,0,0,98*,26
Cc1cccn2c(=O)nc(SCC(=O)Nc3cccc4ccccc34)nc12,0,-1,-5,0,85*,nt
O=C1CSC(c2ccc(Cl)cc2)N1c1cccnc1 (configuration not stated),-3,-2,-1,-2,98*,0
COC[C@@H]1CCCN1c1ccc2c(c1)O[C@H]1CCN(C1)S2(=O)=O,nt,nt,nt,-2,nt,nt
CC1N(C)c2cc(NC(=O)c3ccco3)c(P(=O)(Nc3ccc([N+](=O)[O-])cc3)N3CCOCC3)cc2C1(C)C (configuration not stated),7,-10,-4,-4,-34,3
CCCCn1nnnc1C1(C)CCC(=O)N1Cc1cccc(F)c1 (configuration not stated),-3,nt,nt,-3,nt,nt
CN(C)CCCn1c(SCC(=O)N2c3ccccc3Sc3ccccc32)nc2ccccc2c1=O,33,-4,nt,4,97*,-3
Cc1cc(C(=O)N2CCN(c3ccc(F)cc3)CC2)on1,-3,6,4,-3,97*,-1
Cc1ccc(-n2c(SCC(=O)N3CCCC3)nc3c(c2=O)SCC3)cc1,nt,-16,-1,nt,87*,1
COc1ccc(C(=O)NCCNc2nc3cc(C)cc(C)c3cc2C#N)nc1,-11,nt,nt,-2,nt,nt
C[C@@H]1ON(C)[C@H]2C[C@H]3c4cc(-c5cccc(Cl)c5)ccc4CCN3C[C@@H]12,nt,nt,nt,-1,nt,nt
Cc1ccccc1-c1nc(CS(=O)(=O)CC(=O)NC2CCCC2)c(C)o1,-1,-16,4,-4,-11,-1
Cc1ccc(CC(=O)O/N=C(\N)Cc2ccc([N+](=O)[O-])cc2)cc1,-2,-5,-2,-1,35,-4
Cc1ccccc1CN1CCCCC(NC(=O)c2cccc([N+](=O)[O-])c2)C1=O (configuration not stated),nt,nt,nt,-3,nt,nt
SMILES,Granule exo inh,JMJD2C inh,MIN6 prolif,SMARCA2 act,ALR H2O2 inh,M18AAP inhibitor
Cc1csc(N/N=C\c2cccnc2)n1,-2,-16,-2,5,14,8
N#Cc1ccc(Nc2ccccc2)c(N)c1,-3,-1,-3,1,98*,-10
O=C(Nc1ccc(Cl)cc1)Nc1ccccc1C(=O)N1CCCC1,nt,nt,nt,-2,nt,nt
Fc1ccc(N2CCN(C3CCC(c4ccccc4)CC3)CC2)cc1 (configuration not stated),33,-14,-3,2,-3,-1
COc1ccc(-n2c(Cc3cccs3)nnc2SCC(=O)Nc2ccc(OCc3ccccc3)cc2)cc1,nt,nt,nt,-6,nt,nt
CCC(C)(C)n1nnnc1C(c1ccc2ncccc2c1)N1CCN(c2ccc(O)cc2)CC1 (configuration not stated),17,-6,-4,-3,100*,31*
Cc1sc2nc(CSc3ccc([N+](=O)[O-])cc3)[nH]c(=O)c2c1C,nt,20,-5,nt,99*,7
O=C(Oc1ccc(/C=N/Nc2ccccc2)cc1)c1ccccc1,-1,7,-5,0,4,3
Cc1ccc(S(=O)(=O)N(C)[C@H]2C[C@H]3c4cc(N5CCOCC5)ccc4CCN3C[C@H]2[C@H](C)O)cc1,nt,nt,nt,7,nt,nt
COC(=O)[C@]12C[C@H](CC(=O)N3CCN(C(=O)c4ccco4)CC3)C(=O)N(CCC3=CCCCC3)C1=C[C@H](C1CCCC1)O[C@@H]2C,nt,nt,nt,-2,nt,nt
CC(C)c1nc2ccc(Br)cn2c1NC1CCCC1,-6,1,3,-3,99*,8
Cc1ccc(NC(=O)C(C)N2C(=O)C3CC=C(Cl)CC3C2=O)cc1 (configuration not stated),-2,-7,-2,0,-7,12
O=c1cc(O)nc(SCc2ccc(Cl)cc2)[nH]1,0,-4,0,0,98*,3
CCNC(=O)N1CCN(c2ccc(N3CCN(Cc4ccccc4)[C@H](C)C3)c(C)c2)[C@@H](C)C1,nt,nt,nt,-4,nt,nt
CC(C)CNc1cccc2c1S(=O)(=O)N[C@@H](CC(C)C)CO2,nt,nt,nt,-1,nt,nt
O=C(O)c1cccc(COc2ccc3c(c2)CCC3)c1,-3,-1,-4,1,91*,-2
COc1ccc(-n2c(SCC(=O)Nc3cc(C)c(NC(=O)c4ccccc4)cc3OC)nnc2-c2ccco2)cc1,nt,nt,nt,-6,nt,nt
C=CCNC(=S)/C(=C(\[O-])c1ccc(Cl)cc1)[n+]1ccccc1,4,-1,0,1,98*,7
O=S1(=O)c2ccc(N3CC[C@@H](O)C3)cc2OCCCN1C1CC1,nt,nt,nt,-3,nt,nt
O=C(CCCCCNC(=O)N1CCn2c1nc1ccccc12)N[C@H](C(=O)O)c1ccccc1,-3,5,-4,0,-30,1
COc1ccc(C(=O)c2ccc(N(C)C)cc2)c(OC)c1,-6,-2,-3,-1,96*,2
Clc1ccc([C@H]2OC[C@@]3(CNCc4ccccn4)CS[C@H](c4ccc(Cl)cc4)N23)cc1,nt,nt,nt,-1,nt,nt
N#CC1=C(SCc2ccccc2)NC(=O)CC1c1ccco1 (configuration not stated),0,-14,-2,-1,100*,19
